Experimental data taken from PubChem BioAssay AID588649 (The Scripps Research Institute Molecular Screening Center, 2011).
The list shows a part of the results. Unmarked numbers belong to inactive results. Activity calls are given as the source filed them. Rule as the data show it: active = inhibition above about 40%; inactive = the rest.

Test system: Fam108b (ABHD17B) [Mus musculus]
Assay: mouse ABHD17B hydrolase inhibitors – biochemical, gel-based ABPP, soluble recombinant form, HTS hits, late-stage follow-up (AID 588649)
Conditions: fluorophosphonate probe, at 20 µM, active compounds read high

SMILES | inhibition
O=C(Nc1ccc(-c2csc(Nc3cccc(C(F)(F)F)c3)n2)cc1)c1cccc(C(F)(F)F)c1 | 85% (active)
COc1ccc(NS(=O)(=O)c2cc(NC(=O)CC(=O)c3ccc([N+](=O)[O-])cc3)ccc2C)cc1 | 25%
Cc1ccc(S(=O)(=O)N=C2C=C(Sc3ncn[nH]3)C(=O)c3ccccc32)cc1 | 90% (active)
Oc1c(Cl)cc(Cl)c(Cl)c1Cc1c(O)c(Cl)cc(Cl)c1Cl | 65% (active)
Nc1ccc2nc3c(=O)[nH]c(=S)[nH]c3nc2c1 | 0%
COc1ccc(/C=C/C(=O)OCC(=O)Nc2cccc(Oc3ccccc3)c2)c(OC)c1 | 90% (active)
O=C(NNc1c2ccccc2nc2ccccc12)c1cc2ccccc2cc1O | 10%
CC[N+](C)(CC)CCC[n+]1c(-c2ccccc2)c2cc(N)ccc2c2ccc(N)cc21 | 25%
